# In all, about 2,300 compounds went through this assay and about 1,000 (43%) were called active. No rule for the calls is given here. The set was probably picked from earlier hits. Some of the results follow. Results with a measured potency or affinity are listed apart.
# Experiment: modified counter assay using GFP fluorescence, PhoP regulon inhibitor project, dose response (AID 1985)
# Details: S. Typhi, 4 h; series mostly up to 150 µM; inhibition: at the top concentration
row,SMILES,inhibition
1,CN1Cc2ccccc2N(CC(=O)NCc2ccccc2)C1=O,17.8% (inactive)
2,O=C(CC1(O)C(=O)Nc2ccc(Br)cc21)c1ccc2c(c1)OCO2 (stereo not drawn),-18.1% (inactive)
3,CCOC(=O)CNC(=O)Cn1c(C)cc2ccccc2c1=O,-9.62% (inactive)
4,CCn1c(=N)n(CC(=O)c2ccc(OC)cc2)c2ccccc21,26% (inactive)
5,O=C(CN(Cc1ccco1)C(=O)CNS(=O)(=O)c1ccc(Cl)cc1)NCc1ccc(F)cc1,-0.77% (inactive)
6,CS(=O)(=O)N(CCc1ccccc1)CC(=O)Nc1ccc2c(c1)OCO2,-15.3% (inactive)
7,CCN1CCN(CC(=O)Nc2ccc(C)c(Br)c2)CC1,10.2% (inactive)
8,CCN(CC)CCn1nc(C)nc1-c1ccccc1O,27.2% (inactive)
9,c1ccc2oc(-c3ccc(Nc4nc(N5CCCCC5)nc(N5CCOCC5)n4)cc3)nc2c1,-13.3% (inactive)
10,Nc1nc(N2CCN(c3ccccn3)CC2)nc2ccccc12,1.19% (inactive)
11,C/C(=N\Nc1ccc(C)c(Cl)c1)c1cccnc1,-11.4% (inactive)
12,Clc1ccc(Nc2nc(C3CC3)cs2)cc1,12% (inactive)
13,Cc1ccc(NC2=NCCCS2)cc1Cl,38% (inactive)
14,CCc1nc(SCC(=O)Nc2ccc(N(C)C)cc2)c2ccccc2n1,-3.05% (inactive)
15,O=C(CN1C2=NCCN2c2ccccc21)c1ccc2c(c1)OCO2,9.44% (inactive)
16,CN(C)C(/C=C/Nc1ccc(F)cc1F)=C(C#N)C#N,-10.3% (inactive)
17,CCOc1ccc(NC(=O)CN(C)C(=O)c2ccccc2CCc2ccccc2)cc1OCC,-32.9% (inactive)
18,CC(C)CC(=O)Nc1ccc(-c2cn3cccnc3n2)cc1,14.1% (inactive)
19,CCOc1ccc(NC(N)=O)cc1,15.4% (inactive)
20,CCOc1ccc(-c2nc(N)ncc2-c2ccccc2)c(O)c1,18.8% (inactive)
21,Cc1ccc(Cn2c(=N)c(C(=O)NCc3ccco3)cc3c(=O)n4ccccc4nc32)cc1,16.6% (inactive)
22,CCn1cnc2cc(NCc3ccc(Br)cc3)ccc21,15.8% (inactive)
23,NC(=O)CN1N=C(c2cc(Cl)sc2Cl)CSC1=O,4.36% (inactive)
24,CN1C(=O)c2ccc(NC(=O)C3CCCCC3)cc2C1=O,-8.71% (inactive)
25,COc1ccc(C(=O)Nc2cc3c(cc2OC)CCCC3)cc1Br,-5.35% (inactive)

row,SMILES,inhibition
1,CCCCN(CCCC)CCNC(=O)CSCc1ccc(C)cc1,-17.4% (inactive)
2,COCc1[nH]nc2c1C(c1ccc(OC)cc1)C(C#N)=C(N)O2 (stereo not drawn),-3.75% (inactive)
3,CCCCn1cnc2cc(NCc3cccc(OC)c3O)ccc21,28.6% (inactive)
4,COc1ccccc1NC(=O)Cn1cnc2c(nnn2-c2ccc(C)cc2)c1=O,-10.9% (inactive)
5,COc1cccc(/C=N/NC(=O)CNC(=O)CCc2ccccc2)c1O,24.4% (inactive)
6,COc1cccc(/C=N/NC(=O)CO/N=C(\C)c2cccs2)c1OC,34.1% (inactive)
7,Cc1ccc(C)c2[nH]c(=O)c(CN(Cc3cccnc3)C(=S)NCc3ccco3)cc12,-16.5% (inactive)
8,C=CCn1c(NC(C)c2cc(Cl)ccc2O)nc2ccccc21 (stereo not drawn),-14.7% (inactive)
9,COc1ccc(C2=NN3C(=O)c4c(ccc(OC)c4OC)C3C2)cc1 (stereo not drawn),9.8% (inactive)
10,O=C(NCc1cccnc1)c1ccc(Cl)cc1[N+](=O)[O-],-10.5% (inactive)
11,O=C(NCc1cccnc1)C1c2ccccc2C(=O)N1Cc1ccccc1 (stereo not drawn),-16.2% (inactive)
12,C=C(C)Cn1c(-c2ccc(OC)cc2)nc2ccccc21,3.51% (inactive)
13,COC(=O)Cn1c(=O)c(C)nc2ccccc21,-9.43% (inactive)
14,Clc1ccc(Cn2cc(Br)cn2)cc1Cl,3.19% (inactive)
15,COc1ccc(N2CCN(C(=O)c3cc4c(s3)-c3ccccc3S(=O)(=O)C4)CC2)cc1,-14.6% (inactive)
16,CCCC(=O)Nc1c2c(nn1-c1ccc(C)cc1C)CSC2,1.8% (inactive)
17,CN(C)C(=O)COC(=O)/C=C/c1ccccc1[N+](=O)[O-],-11.5% (inactive)
18,Oc1ccc(C2NCc3ccccc3-n3cccc32)cc1Cl (stereo not drawn),-0.67% (inactive)
19,COC(=O)C(NC(C)=O)(Nc1nc2c(s1)CCCC2)C(F)(F)F (stereo not drawn),-28.5% (inactive)
20,CCN1CCN(CCNC(=O)c2ccc(/C=C3/Sc4ccccc4N(Cc4cccc(C)c4)C3=O)cc2)CC1,12.9% (inactive)
21,CCN1CCN(CCCNC(=O)c2ccc(/C=C3/Sc4ccccc4N(Cc4ccccc4F)C3=O)cc2)CC1,33.6% (inactive)
22,S=C1NCN(C2CCCCC2)CN1c1ccccc1,36.9% (inactive)
23,CC(=O)C1C(c2ccc(OC(F)F)cc2)NC(=O)NC1(O)C(F)(F)F (stereo not drawn),3.26% (inactive)
24,COc1ccc(C2C3=C(CC(C)(C)CC3=O)Nc3cc4c(cc32)OCO4)cc1 (stereo not drawn),1.35% (inactive)
25,CCc1nc(C)ccc1OCC(=O)N(CC)CC,11.3% (inactive)

row,SMILES,inhibition
1,CCc1nc(C)ccc1OCC(=O)NCCCN(C)C,2.34% (inactive)
2,Cc1cc(C)n(/N=C/c2cc(Cl)cc(Cl)c2O)c(=O)c1,23.2% (inactive)
3,CC1CCN(C(=O)C2CCCN(S(C)(=O)=O)C2)CC1 (stereo not drawn),-2.3% (inactive)
4,NC(=O)c1ccc[n+](CC(=O)c2cccc([N+](=O)[O-])c2)c1,-10.5% (inactive)
5,Cc1ccc(C(=O)Nc2ccc3c(c2)ncn3C)cc1,36.9% (inactive)
6,COc1ccc(/C=N/NC(=O)c2cccnc2)c(C(=O)O)c1OC,-1.18% (inactive)
7,COc1cccc(/C=N/NC(=O)CNC(=O)COc2cccc(C)c2)c1O,14.2% (inactive)
8,CCCC1=C(C(=O)OCC)C(c2ccc(O)cc2)n2ncnc2N1 (stereo not drawn),3.12% (inactive)
9,O=C(CCc1nc2ccccc2s1)NC1CCOC1=O (stereo not drawn),11.8% (inactive)
10,COc1ccc(CCNC(=O)CSc2ccc(-c3ccncc3)nn2)cc1,-11.4% (inactive)
11,COC(=O)c1ccc(NC(=O)CO/N=C2\CCCc3nonc32)cc1,0.85% (inactive)
12,Cc1ccc2cc(-c3noc(C4CCCO4)n3)c(=O)[nH]c2c1 (stereo not drawn),-6.59% (inactive)
13,CC(C)c1ccc2oc(=O)cc(CN3CCN(c4ccc(F)cc4)CC3)c2c1,-5.48% (inactive)
14,Cc1ccc(NC(=O)COc2ccccc2CNC(C)(C)CC(C)(C)C)cc1,17.6% (inactive)
15,Cc1ccc(NC(=O)Cc2ccc(F)cc2)cc1,-1.3% (inactive)
16,c1ccc2c(c1)C(=NC1CCCCC1)NC2=NC1CCCCC1,19.5% (inactive)
17,Cc1nn(-c2cc(N3CCNCC3)ccc2[N+](=O)[O-])c(=O)c2ccccc12,5.09% (inactive)
18,Cc1cc(N2CCCCC2)c(F)cc1[N+](=O)[O-],-27.7% (inactive)
19,CCN(CC(=O)Nc1ccc(C(=O)OC)cc1)C1CCCCC1,15.1% (inactive)
20,Cc1ccc(N2C(=O)[C@@H]3[C@H](C2=O)[C@H]2C=CC=NN2[C@@H]3C(=O)Nc2ccc(Cl)cc2)cc1,-11.7% (inactive)
21,COC(=O)c1cccc(C(=O)N2CCCC(CCC(=O)N(C)CCc3ccccn3)C2)c1 (stereo not drawn),-17.6% (inactive)
22,C[C@@H](CO)NC(=O)c1ccc2c3n(nc2c1)-c1ccc(Cl)cc1CO3,17.5% (inactive)
23,Clc1ccc2c(NCc3ccccn3)ccnc2c1,12.8% (inactive)

# From PubChem BioAssay AID1985 (Southern Research Specialized Biocontainment Screening …, 2009)
